Results as given in PubChem BioAssay (EPA / NIEHS).
Results filed as inconclusive are left out. Active and inactive are the calls of the source. How the source made its calls: active means hit-call score of the fitted dose curve at least 0.9, where 1 is the maximum; inconclusive means response in the unintended direction; inactive means score below 0.9.

These compounds were tested against Retinoic acid receptor RXR-alpha (Homo sapiens) (UniProt P19793) (assay: OT_NURR1_NURR1RXRa_0480: Odyssey Thera (OT) 8-hour HEK293T Protein Complementation Assay for Nurr1/retinoid X receptor (RXR) (AID 2283385)).
Sequence of Retinoic acid receptor RXR-alpha (Homo sapiens) (P19793 whole entry, looked up, the tested form may be a part): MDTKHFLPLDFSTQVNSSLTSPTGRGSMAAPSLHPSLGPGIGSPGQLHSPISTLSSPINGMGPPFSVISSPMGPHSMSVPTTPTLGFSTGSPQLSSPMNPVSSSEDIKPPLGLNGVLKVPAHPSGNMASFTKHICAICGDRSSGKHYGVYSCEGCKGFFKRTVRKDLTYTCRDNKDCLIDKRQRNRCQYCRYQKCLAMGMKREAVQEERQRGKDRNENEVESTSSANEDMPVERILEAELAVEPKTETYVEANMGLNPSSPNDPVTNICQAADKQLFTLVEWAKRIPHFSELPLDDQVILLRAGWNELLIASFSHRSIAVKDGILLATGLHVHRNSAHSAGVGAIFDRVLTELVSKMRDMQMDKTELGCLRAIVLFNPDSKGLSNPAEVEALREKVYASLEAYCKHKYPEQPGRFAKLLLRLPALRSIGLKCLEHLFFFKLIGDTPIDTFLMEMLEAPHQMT
Method in brief: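 HEK293T cells expressing Nurr1 and RXRα fused to reporter fragments were dosed with compound for 8 hours. Complex formation was read as fluorescence intensity and analysed as gain of signal against DMSO as baseline.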
Cn1cnc([N+](=O)[O-])c1Sc1ncnc2nc[nH]c12 was tested, and the outcome was “inactive”.
With O=C(O)c1cc(N=Nc2ccc(S(=O)(=O)Nc3ccccn3)cc2)ccc1O the outcome was “inactive”.
For O=C(CCCCCCCCc1cccnc1)N1CCC(C=C(c2ccccc2)c2ccccc2)CC1, the outcome was “inactive”.
O=c1[nH]c2ccc(S(=O)CCN3CCC(Cc4ccc(F)cc4)CC3)cc2o1 (stereo not drawn) was tested, and the outcome was “inactive”.
With COc1ccc(-n2nc(C(F)F)cc2-c2ccc(S(C)=O)cc2)cc1 (stereo not drawn) the outcome was “inactive”.
For C[C@](N)(Cc1ccc(O)c(O)c1)C(=O)O, the outcome was “inactive”.
CC1=CC(=O)CC(C)(C)C1 was tested, and the outcome was “inactive”.
With COc1cccc(-c2ccc(/C=C\CN3CCCCCC3)cc2Cl)c1 the AC50 was 10.3 µM (active).
With C=CCCCCCCCCC(=O)O the outcome was “inactive”.
For CCCCCCc1ccc(O)cc1O, the outcome was “inactive”.
With Nc1nc2ncc(CNc3ccc(C(=O)N[C@@H](CCC(=O)O)C(=O)O)cc3)nc2c(=O)[nH]1 the outcome was “inactive”.
For CCOCCO, the outcome was “inactive”.
In the case of CC(C)=CCCC(C)=CC=O, the outcome is reported as “inactive”.
For CCC(C)(C)C(=O)O[C@H]1C[C@@H](C)C=C2C=C[C@H](C)[C@H](CC[C@@H]3C[C@@H](O)CC(=O)O3)[C@H]21, the outcome was “inactive”.
In the case of CC[C@H]1OC(=O)[C@H](C)[C@@H](O[C@H]2C[C@@](C)(OC)[C@@H](O)[C@H](C)O2)[C@H](C)[C@@H](O[C@@H]2O[C@H](C)C[C@H](N(C)C)[C@H]2O)[C@](C)(O)C[C@@H](C)C(=O)[C@H](C)[C@@H](O)[C@]1(C)O, the outcome is reported as “inactive”.
For CC[C@H]1CC[C@H](NCc2cc3c(cc2OC)[C@H]2C[C@H]2C(=O)N3C)[C@H](c2ccccc2)N1, the outcome was “inactive”.
With CCn1nc(Cc2ccccc2)cc1C1CCN(C[C@H]2C[C@H](N(C)[C@@H](C(=O)O)C(C)C)C[C@@H]2c2cccc(F)c2)CC1 the outcome was “inactive”.
With O=C(O)c1cccc(N(Cc2cccnc2)c2ccc(OC(F)F)c(OC(F)F)c2)c1 the AC50 was 29.4 µM (active).
With Fc1ccccc1[C@@H](F)COC1CCC(Nc2ncnc3[nH]ncc23)CC1 (stereo partly drawn) the outcome was “inactive”.
O=C(O)CC(O)C(=O)O (stereo not drawn) was tested, and the outcome was “inactive”.
With Nc1ccc(Nc2ccccc2)cc1 the outcome was “inactive”.
For CC(C)CC(C)(O)C#CC(C)(O)CC(C)C (stereo not drawn), the outcome was “inactive”.
O=C(O)CCN(C1(C(=O)NO)CCCC1)S(=O)(=O)c1ccc(Oc2ccc(F)cc2)cc1 was tested, and the outcome was “inactive”.
